# Source: PubChem BioAssay (NCI)
# This is part of a sample that, as a whole, favours compounds with a hit. Of some 83,000 tested, about 20% had one in any assay.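 Testing used 96-well plates and a 48-hour single-concentration exposure. Example: -40 means 40% of the starting cells died.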 The source made the active and inactive calls. The calls were made as follows: active = growth percent below 10; inactive = the rest.
# System: HL-60(TB) leukemia
# Test: NCI-60 one-dose screen, 48 h (100 = growth as untreated, 0 = no growth, -100 = all killed)
# Conditions: 10 µM unless noted
row,SMILES,growth
1,COc1cc(-c2n[nH]nc2-c2ccc3c(c2)OCCO3)cc(OC)c1OC,-5.41% (active)
2,COC(=O)/C=C1\S/C(=N\Nc2ccc([N+](=O)[O-])cc2[N+](=O)[O-])N(C2CCCCC2)C1=O,8.63% (active)
3,COc1ccc(Cn2cc(COc3ccc4c5ccnc(C)c5n(CCCc5ccccc5)c4c3)nn2)cc1,-55.7% (active)
4,Nc1cc(C(=O)NC[C@H]2CN(c3ccc(N4CCC(C(=O)O)CC4)cc3)C(=O)O2)ccc1Cl,97.9% (inactive)
5,O=[N+]([O-])c1ccc(C2CC(c3ccccc3)=Nc3ccccc3S2)cc1 (stereo not given),36.1% (inactive)
6,Cc1ccc(NC(=O)c2ccc(Nc3ncnc4c3cnn4-c3cccc(F)c3)cc2)cc1,90.2% (inactive)
7,COc1ccc(-c2[nH]c3ccc(OC)cc3c2/C=C(\C#N)S(=O)(=O)c2ccccc2)cc1,8.54% (active)
8,O=C1C(Cl)=C(N/N=c2/[nH][nH]/c(=N/NC3=C(Cl)C(=O)c4ccccc4C3=O)c3ccccc23)C(=O)c2ccccc21,39.5% (inactive)
9,O=c1[nH]c(-c2ccc(Cl)cc2)nc2sc3c(c12)CCCC3,90.7% (inactive)
10,CCc1ccc(-c2ccc(=O)n(-c3ccc(S(N)(=O)=O)cc3)n2)cc1,-4.27% (active)
11,O=C(COc1ccc(/C=C2\COc3ccccc3C2=O)cc1)Nc1nccs1,-11.4% (active)
12,Fc1cccc(COc2ccc(Nc3ncnc4onc(-c5ccccc5)c34)cc2)c1,7.34% (active)
13,CCn1cnc2c1c(=O)[nH]c(=O)n2CC1CCC(CNS(=O)(=O)c2ccc(OC3CCOCC3)c(F)c2)CC1 (stereo not given),13.2% (inactive)
14,N#CSCc1ccc(Cl)c(CSC#N)c1,0.395% (active)
15,CCOC(=O)C(C)C(C)(O)c1ccccc1 (stereo not given),99.2% (inactive)
16,CCOC(=O)c1cc(C#N)n2ncc3ccccc3c12,105% (inactive)
17,Cc1oc(-c2ccc(Cl)cc2Cl)cc1C(=O)Nc1nccs1,97.4% (inactive)
18,COc1cc(/C=C/C(=O)c2c(C)n([O-])c3ccc(Cl)cc3[n+]2=O)cc(OC)c1OC,12.7% (inactive)
19,C=C1CC[C@@H]2[C@](C)(COC(C)=O)[C@H](OC(C)=O)CC[C@@]2(C)[C@@H]1CC(Nc1ccc(S(=O)(=O)Nc2nccc(C)n2)cc1)C1=CCOC1=O (stereo not given in full),-17.3% (active)
20,Cc1ccc(C(=O)Nc2ccc(CN3CCN(C)CC3)c(C(F)(F)F)c2)cc1C#Cc1cnc(N)c2ccc(C#N)cc12,30.9% (inactive)

row,SMILES,growth
1,COc1ccccc1N1CCN(CCn2c(=O)c3c(c4ccccc4n3C)n(C)c2=O)CC1,109% (inactive)
2,Cc1ccc(C(=O)COc2cccc(/C=C3\Oc4ccccc4C3=O)c2)cc1,78.7% (inactive)
3,CC[N+](C)(C)N,103% (inactive)
4,C/C(=N\Nc1ccc([N+](=O)[O-])cc1[N+](=O)[O-])c1ccc(Br)cc1,101% (inactive)
5,COc1cc(-c2nc(SCCC(C)C)nc(N3CCOCC3)c2C#N)cc(OC)c1OC,95.2% (inactive)
6,Oc1ccccc1-c1nnco1,96% (inactive)
7,Cc1ccc(S(=O)(=O)N2CCc3ccc(O)c4c3C2Cc2cc(Cl)ccc2-4)cc1 (stereo not given),85.3% (inactive)
8,CN(C)CCN1C(=O)c2cccc3c(-c4ccc5ncn(C6CCCCC6)c5c4)ccc(c23)C1=O,13.8% (inactive)
9,Nc1nc(N)c2cc(NCc3ccc(Cl)c(Cl)c3)ccc2n1,-65.7% (active)
10,Cc1ccc(N=Nc2c(N)nn(-c3ccccc3)c2N)cc1,17.5% (inactive)
11,Cc1nc2sc(C(=O)Nc3cccc(Br)c3)c(N)c2cc1C(=O)c1ccc(C(F)(F)F)cc1,98.7% (inactive)
12,COc1ccccc1N(C(C)=O)C1=C(Cl)C(=O)c2ccccc2C1=O,-27.5% (active)
13,O=C(S)CNC(=O)c1ccccc1,91% (inactive)
14,Cc1cc(=O)oc2cc(O)cc(O)c12,109% (inactive)
15,O=[N+]([O-])c1ccccc1NCSc1ccc(Cl)cc1,65.7% (inactive)
16,CCNCc1ccccc1,101% (inactive)
17,CC(=O)CC(=O)SC1=NCCS1,107% (inactive)
18,C=CCC(OC(C)=O)c1ccc(C(C)C)cc1 (stereo not given),83.1% (inactive)
19,O=C1/C(=C\c2cccn2Cc2ccc(Cl)cc2)c2ccccc2N1c1c(Cl)cccc1Cl,79.7% (inactive)
20,C[C@H]1C=C(C[C@@H](O)CC#CC#CCCCCC[C@@H](O)[C@H]2CCC(=O)O2)C(=O)O1,99.1% (inactive)
